Sampled rows, rich in hits. Any-hit rate of the full collection: about 17%.
DT40 TDP1 CPT: qHTS for Inhibitors of human tyrosyl-DNA phosphodiesterase 1 (TDP1): qHTS in cells in presence of CPT; chicken DT40 Tdp1-/-;hTDP1 cells + 20 nM CPT, ATP luminescence, 48 h; Potency, µM (highest dose often 46.2 µM), for the others: top-dose activity change, negative = growth inhibition, usual class: inhibitors; 420,000 tested, 12% active; AID 686979, 2013; also: % is scaled to controls: 0 for no effect and ±100 for the full control effect; nearly all actives have a fitted effect of over 55% in size
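Cell growth measured by CellTiter-Glo luminescence after a minimum 48 h, 37 C compound exposure with 20 nM CPT in Tdp1-knockout DT40 cells stably expressing hTDP1, seeded 400/well; qHTS titration format.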
HepG2 tox: qHTS for Inhibitors of TGF-b: Cytotox Counterscreen | 410,000 tested, 0.76% active | HepG2 CAGA-GFP viability, ATP luminescence, 18 h | Potency, µM (titrated, usually from 46.1 µM), for inactives: at the top dose activity change, negative = cytotoxicity, actives largely listed as cytotoxic
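CellTiter-Glo luminescence gave cytotoxicity after 18 hours at 37 degrees C. The cells were HepG2 CAGA-GFP in 1% FBS DMEM, stimulated with 500 pg/mL TGF-beta after compound addition. %Activity was normalised to no-cell wells (complete cell-killing) and DMSO (no toxicity), and curves were fitted and classified.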
TGFb SMAD3 inh: qHTS for Inhibitors of TGF-b; HepG2 CAGA-GFP TGF-b/SMAD3 reporter, GFP fluorescence, 18 h; TGF-beta stimulated, 500 pg/mL final; 410,000 tested, 1.2% active; Potency, µM (highest dose often 46.1 µM), without a hit: at the top dose activity, negative = inhibition, usual class: inhibitors; also: % is scaled to controls: 0 for no effect and ±100 for the full control effect; nearly all actives have a fitted effect of over 65% in size
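Inhibition was scored as loss of TGF-beta-induced (500 pg/mL final, 18 hours, 37 degrees C) GFP in HEPG2 cells carrying a CAGA-GFP reporter, in DMEM with 1% FBS. Well GFP was summed per cell; Activity was normalised to unstimulated and stimulated DMSO wells, then concentration-response fitting.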
S2 tox: Viability Counterscreen for Primary qHTS for Inhibitors of ATXN expression; 400,000 tested, 0.49% active; Potency, µM (highest dose often 56.7 µM), usual class: cytotoxic; S2 cells (HEK-293 line with an ATXN2-luciferase reporter) viability, CellTiter-Fluor protease fluorescence, 24 h; also: nearly all actives have a fitted effect of over 40% in size
DT40 TDP1 no CPT: qHTS for Inhibitors of human tyrosyl-DNA phosphodiesterase 1 (TDP1): qHTS in cells in absence of CPT. 420,000 tested, 15% active. DT40 Tdp1-/- hTDP1 cells, no CPT, ATP luminescence, 48 h. Potency, µM (titrated, usually from 46.2 µM), for the others: top-dose activity change, negative = growth inhibition, actives largely listed as inhibitors. AID 686978, 2013; also: % is scaled to controls: 0 for no effect and ±100 for the full control effect; nearly all actives have a fitted effect of over 55% in size
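Chicken DT40 Tdp1-/- cells complemented with human TDP1, screened without camptothecin (DMSO vehicle only), 400 cells/well. Compounds pin-transferred, cells incubated at 37 °C for at least 48 hr. Growth read as ATP-dependent luminescence (CellTiter-Glo, 30 min at RT).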
ATXN2 expr inh: Primary qHTS for Inhibitors of ATXN expression; HEK-293 ATXN2-luciferase reporter, luminescence, 24 h; Potency, µM (titrated, usually from 57 µM), inactives show top-dose activity change, negative = inhibition, hits mostly inhibitors; 360,000 tested, 0.72% active; also: % is scaled to controls: 0 for no effect and ±100 for the full control effect; nearly all actives have a fitted effect of over 55% in size
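ATXN2-luciferase reporter cells (luciferase flanked by upstream and downstream ATXN2 gene portions) were treated 24 h at 37 °C with compounds at up to 57 uM. SteadyGlo luminescence gave expression; GF-AFC fluorescence gave viability.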
* = called active by the depositor; i = inactive; ? = inconclusive; · = no result given. Calls follow the shape of the dose curve; as a rule, active = well fitted curve in the direction sought with a large enough effect; inconclusive = small, poorly fitted or top-dose-only effect, or another doubt; inactive = no such curve, though single readings can be large; an effect the other way counts as inactive or inconclusive. Potency is read from the fitted curve at half-maximal effect.

SMILES	DT40 TDP1 CPT	HepG2 tox	TGFb SMAD3 inh	S2 tox	DT40 TDP1 no CPT	ATXN2 expr inh
O=C(Nc1ccccc1C(=O)N1CCN(CCO)CC1)c1cccc([N+](=O)[O-])c1	13%	-18%	-3%	i	0%	8%
CCCCCCn1c(=O)n2n(c1=O)C[C@]1(OC(=O)NCC3CCCCC3)CN(S(=O)(=O)c3ccc(C)cc3)C[C@]1(O)C2	?	-52%	?	·	?	-34%
CC(C)c1ccc(C(=O)N2CCCCC2c2cc(C(=O)NCc3cccnc3)no2)cc1 (centres undefined)	?	-7%	-1%	i	?	-12%
COc1ccc(S(=O)(=O)NCc2ccc(C(=O)NCCN(C)Cc3ccccc3)cc2)cc1	18µM*	-16%	0%	i	21µM*	-8%
O=C(NCc1cccs1)c1ccc(CSc2nc3cccnc3n2Cc2ccccc2)cc1	?	-36%	-17%	?	15µM*	-14%
CC(C)c1cc(CNC(=O)C2CCC(=O)N(CCc3ccc(Cl)cc3)C2)on1 (centres undefined)	4%	-5%	0%	i	0%	9%
CCOc1ccccc1C(=O)NCC(=O)NCC(c1ccc(OC)cc1)N1CCOCC1 (centres undefined)	-22%	-9%	-15%	i	-18%	3%
CCOC(=O)c1sc2nc(C)nc(Nc3ccccc3)c2c1C	-8%	-2%	10%	i	-18%	-17%
COc1ccc(NS(=O)(=O)c2csc(C(=O)N3CCCC3)c2)cc1	-28%	0%	-2%	i	?	-1%
CCNC(=S)NNC(=O)c1cccn(Cc2ccc(Cl)cc2Cl)c1=O	?	-3%	-6%	i	?	0%
N#Cc1c(SCC(=O)Nc2nccs2)nc2c(c1-c1ccco1)CCCC2	-16%	-4%	-15%	?	?	-36%
CCOc1ccc(NC(=O)Nc2cc3c(cc2N2CCCCC2)n(C)c(=O)n3C)cc1	12µM*	-41%	?	i	13µM*	-10%
COc1ccc(-c2noc(CCC(=O)NCc3ccc(C)cc3)n2)cc1	-28%	-11%	5%	i	-14%	5%
O=S1(=O)[C@H]2C[C@@H]3CC[C@]2(CN1Cc1cccc(F)c1)O3	-10%	-9%	-5%	i	1%	2%
O=C(c1ccco1)N1CCN(CCCCOc2cccc3ccccc23)CC1	18µM*	7.9µM*	?	?	?	?
CC(=O)N1CCc2cc(S(=O)(=O)NCCC(=O)NCCc3ccc(C)cc3)ccc21	29µM*	0%	-9%	i	16µM*	-12%
O=C(NCCc1c[nH]c2ccccc12)c1ccc2nc[nH]c2c1	8%	-1%	-6%	i	-27%	14%
Cc1ccc(NC(=O)c2ccc(-c3nn(C)c(=O)c4ccccc34)cc2)cc1	21µM*	-5%	-5%	?	?	?
COc1cccc(C(=O)Nc2ccccc2C(=O)OCc2cc(=O)n3c(C)csc3n2)c1	13%	-16%	-13%	·	-15%	·
CCOc1cc(CN2CCN(S(=O)(=O)c3ccc(C)cc3)CC2)ccc1OC	?	1%	?	·	16µM*	·
Cc1cccc(NC(=S)N(Cc2cccs2)Cc2cc3cc(C)cc(C)c3[nH]c2=O)c1	13µM*	-3%	-2%	i	9.2µM*	-10%
Cc1ccccc1COc1cccn2c(N(C)C(=O)CCC3CCCC3)c(C)nc12	?	-36%	?	?	23µM*	?
CCOc1ccc(CNC(=O)c2ccc(Sc3ccc(C)cc3)c(NC(C)=O)c2)cc1OC	-23%	1%	?	i	?	-9%
Cc1noc(C)c1-c1nc(N2CCN(C)CC2)c2ccccc2n1	-19%	·	·	·	-10%	·
CCN(CC)S(=O)(=O)c1cccc(C(=O)Nc2ccccc2C(=O)Nc2ccc(OC)cc2)c1	10µM*	-3%	?	i	10µM*	-2%
SMILES	DT40 TDP1 CPT	HepG2 tox	TGFb SMAD3 inh	S2 tox	DT40 TDP1 no CPT	ATXN2 expr inh
O=C(CN1C=NS(=O)(=O)c2ccccc21)Nc1ccccc1F	-10%	16%	-16%	i	-16%	-1%
COc1cc2c(cc1NC(=O)CSc1ccccc1)oc1ccccc12	?	-6%	0%	i	?	20%
CCc1ccc(Nc2n[n+](-c3ccccc3)c(-c3ccc(OCc4ccccc4)cc3)s2)cc1	4.6µM*	-19%	?	?	5.2µM*	?
CCC(=O)N1CCc2cc(S(=O)(=O)NCCC(=O)N3CCN(c4cccc(OC)c4)CC3)ccc21	?	-6%	-12%	i	13µM*	·
CCOC(=O)C1=C(C)N(C[C@@H]2CC[C@@H](Cc3ccc4cc(OC)ccc4c3)O2)C(=O)NC1c1ccccc1 (some centres undefined)	21µM*	-29%	?	i	?	0%
CCOC(=O)c1c(-c2cccs2)csc1NC(=O)CN1CC(C)OC(C)C1 (centres undefined)	26µM*	20µM*	?	i	23µM*	-10%
O=C1C(Cc2ccccc2)NC(=S)N1Cc1ccccc1 (centres undefined)	7%	-6%	-4%	i	-3%	·
CCOc1ccc(/C=C/C(=O)c2ccccc2)cc1OC	?	-37%	?	?	?	25%
COC(=O)c1ccc(/C=C/C(=O)c2cccc(OC)c2)cc1	?	-61%	?	i	23µM*	14%
COc1ccc(S(=O)(=O)N2CCN(c3nc(-c4cccs4)nc4ccccc34)CC2)cc1OC	-23%	3%	5%	·	?	·
CCCCSCc1nc2nc(Cl)c(Cl)nc2[nH]1	16µM*	-27%	?	?	18µM*	·
CCn1cc(C(=O)NCCCN(C)c2ccccc2)c(=O)c2cc(S(=O)(=O)N(C)C)ccc21	16µM*	-3%	14%	i	?	-15%
COc1ccc(Br)cc1CN1CCN(S(=O)(=O)Cc2ccccc2)CC1	?	-35%	-29%	i	8.2µM*	-14%

Screening data as filed in PubChem.
